Screening results: PubChem, National Center for Advancing Translational Sciences (NCATS)
TDP1 cell noCPT = qHTS for Inhibitors of human tyrosyl-DNA phosphodiesterase 1 (TDP1): qHTS in cells in absence of CPT. DT40 Tdp1-/- hTDP1 cells, no CPT, ATP luminescence, 48 h. Potency, µM (highest dose often 46.2 µM), inactives show at the highest dose activity change, negative = growth inhibition, most hits filed as inhibitors. hit rate 15% among 420,000; further: nearly all actives have a fitted effect of over 55% in size
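Cells were dispensed at 400 per well, compounds added by pin tool, plates incubated ≥48 hr at 37 °C, then CellTiter-Glo added for 30 min at room temperature before luminescence reading. Line: DT40 Tdp1-/- complemented with hTDP1; camptothecin omitted.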
RORgamma inh = qHTS for inhibitors of ROR gamma transcriptional activity | Drosophila S2 Gal4-RORgamma UAS-luciferase reporter, 20 h | Potency, µM (top dose mostly 53.6 µM), inactives show at the highest dose activity change, negative = inhibition, usual class: inhibitors | hit rate 5.4% among 310,000 | AID 2551, 2010; further: nearly all actives have a fitted effect of over 60% in size
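In this cell-based reporter format, copper sulfate (700 uM final) drives Gal4–ROR gamma fusion expression from a metallothionein promoter in Drosophila Schneider cells; compounds preincubated 1 hr, reporter read after 20 hr at ambient temperature.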
DT40 TDP1 CPT = qHTS for Inhibitors of human tyrosyl-DNA phosphodiesterase 1 (TDP1): qHTS in cells in presence of CPT; AID 686979, 2013; chicken DT40 Tdp1-/-;hTDP1 cells + 20 nM CPT, ATP luminescence, 48 h; hit rate 12% among 420,000; Potency, µM (top dose mostly 46.2 µM), for the others: top-dose activity change, negative = growth inhibition, most hits filed as inhibitors; further: nearly all actives have a fitted effect of over 55% in size
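Chicken DT40 Tdp1-/- cells complemented with human TDP1, 400 cells/well, exposed to compounds plus 20 nM camptothecin for at least 48 h at 37 C; viability read as ATP content by CellTiter-Glo luminescence.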
Gal4-VP16 FLuc = VP16 counterscreen qHTS for inhibitors of ROR gamma transcriptional activity | Drosophila S2 Gal4-VP16 UAS-luciferase, luminescence, 20 h | Potency, µM (titrated, usually from 53.6 µM), for the others: top-dose activity, negative = inhibition, most hits filed as inhibitors | hit rate 3.5% among 310,000 | AID 2546, 2010;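 further: Gal4-VP16 expression switched on by copper sulfate through the metallothionein promoter; nearly all actives have a fitted effect of over 50% in size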
ELG1 repair inh = qHTS screen for small molecules that inhibit ELG1-dependent DNA repair in human embryonic kidney (HEK293T) cells expressing luciferase-tagged ELG1; hit rate 2.3% among 330,000; HEK293T ELG1-luciferase reporter, luminescence, 16 h; DNA damage induced by 5-fluorouridine; Potency, µM (highest dose often 46.1 µM), for the others: top-dose activity change, negative = inhibition, hits mostly inhibitors; AID 504467, 2011; further: nearly all actives have a fitted effect of over 55% in size
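DMSO vehicle served as the neutral condition. Each well held 2,000 cells given 5-fluorouridine plus compound; after 16 hr at 37 °C/5% CO2, ONE-Glo was added and luciferase measured 30 min later.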
12-LOX inh = Primary qHTS assay for inhibitors of human arachidonate 12S-lipoxygenase (ALOX12): Round 2; Potency, µM (doses to about 108 µM), for the others: at the top dose activity change, negative = inhibition, most hits filed as inhibitors; hit rate 1.1% among 580,000; purified 12hLO, xylenol orange hydroperoxide absorbance; Polyunsaturated fatty acid lipoxygenase ALOX12 (Homo sapiens), P18054
Target sequence (P18054 whole entry, looked up): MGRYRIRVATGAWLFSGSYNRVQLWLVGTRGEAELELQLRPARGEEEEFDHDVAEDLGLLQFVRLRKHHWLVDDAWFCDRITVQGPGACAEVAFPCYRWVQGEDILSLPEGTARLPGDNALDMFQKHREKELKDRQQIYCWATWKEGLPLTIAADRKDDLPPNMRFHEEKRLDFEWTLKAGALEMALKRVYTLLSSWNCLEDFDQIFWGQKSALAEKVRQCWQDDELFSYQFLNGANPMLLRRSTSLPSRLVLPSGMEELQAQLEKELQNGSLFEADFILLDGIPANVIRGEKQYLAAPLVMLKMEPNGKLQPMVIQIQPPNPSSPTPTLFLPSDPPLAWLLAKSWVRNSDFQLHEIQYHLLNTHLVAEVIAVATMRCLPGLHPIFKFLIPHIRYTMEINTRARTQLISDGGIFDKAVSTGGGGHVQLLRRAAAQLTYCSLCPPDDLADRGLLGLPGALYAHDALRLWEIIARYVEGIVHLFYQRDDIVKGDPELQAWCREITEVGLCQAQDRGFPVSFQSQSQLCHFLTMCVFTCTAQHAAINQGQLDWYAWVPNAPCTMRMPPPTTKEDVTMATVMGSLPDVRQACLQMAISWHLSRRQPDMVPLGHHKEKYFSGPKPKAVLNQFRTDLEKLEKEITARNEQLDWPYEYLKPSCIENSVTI
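Purified human 12hLO (150 nM final) in 25 mM Hepes, 0.01% Triton X-100, pH 7.0 was preincubated 15 min at room temperature with compound. Then 40 uM arachidonic acid was added, 30 min. Hydroperoxide was read by Fe-XO absorbance ratio 573/405 nm.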
Starred values were filed as active, the others as inactive; [ ] = remark or other dose. Compounds with a hit are over-represented: about 15% of the library has one in this group of screens. The call rests on the fitted dose curve; in most records, active means well fitted curve in the direction sought with a large enough effect; inconclusive means small, poorly fitted or top-dose-only effect, or another doubt; inactive means no such curve, though single readings can be large; an effect the other way counts as inactive or inconclusive. On the % scale 0 is the no-effect control and ±100 the full control effect; potency means the concentration at half of the fitted maximal effect.

How did O=C(Nc1ccccc1)[C@H]1CN2CCC1C[C@@H]2Cn1cc(-c2ccccc2)nn1 (stereo partly specified) do in these assays?
12-LOX inh: -1%[176 µM]

How did CCn1c(N)c(C(=O)NC)sc1=S do in these assays?
TDP1 cell noCPT: 16µM*; RORgamma inh: 2%; DT40 TDP1 CPT: 18µM*; Gal4-VP16 FLuc: 1%; ELG1 repair inh: -6%; 12-LOX inh: inconclusive

What do the screens show for `CC=C(C)C(=O)O[C@H]1C(C)=C2[C@@H]3OC(=O)[C@@](C)(O)[C@@]3(O)[C@@H](OC(=O)CCC)C[C@](C)(OC(C)=O)[C@@H]2[C@@H]1OC(=O)CCCCCCC`?
TDP1 cell noCPT: 0.12µM*; DT40 TDP1 CPT: 0.21µM*; 12-LOX inh: inconclusive

Results for O=C(NC(=S)N1C[C@H]2C[C@H](C1)c1cccc(=O)n1C2)c1ccc(Cl)cc1 ?
TDP1 cell noCPT: -14%; RORgamma inh: 4.5µM*; DT40 TDP1 CPT: 1%; Gal4-VP16 FLuc: inconclusive; ELG1 repair inh: 3%; 12-LOX inh: -2%

What do the screens show for `COC(=O)C1=C(c2cc3ccccc3s2)C[C@@H]2CC[C@H]1N2C`?
TDP1 cell noCPT: -23%; DT40 TDP1 CPT: -9%; ELG1 repair inh: inconclusive; 12-LOX inh: -12%

Results for COc1ccc(-n2c(/C=C\c3ccccc3F)nc3ccccc3c2=O)c(OC)c1 ?
TDP1 cell noCPT: 23µM*; DT40 TDP1 CPT: 15µM*; 12-LOX inh: -24%

Results for COc1ccccc1CN1CCN(Cc2ccc(Cl)cc2)CC1 ?
TDP1 cell noCPT: 21µM*; RORgamma inh: -4%; DT40 TDP1 CPT: -20%; Gal4-VP16 FLuc: -9%; ELG1 repair inh: -22%; 12-LOX inh: inconclusive

What do the screens show for `CN1CCC(N(C)c2nc(-c3ccc([N+](=O)[O-])cc3)nc3ccccc23)CC1`?
TDP1 cell noCPT: 12µM*; RORgamma inh: -23%; DT40 TDP1 CPT: 8.2µM*; Gal4-VP16 FLuc: inconclusive; ELG1 repair inh: inconclusive; 12-LOX inh: inconclusive

How did CCN(CC)C[C@H]1CN2CC[C@H]1C[C@@H]2CNC(=O)NC(C)C do in these assays?
12-LOX inh: 34%[176 µM]

What do the screens show for `COc1ccc(C=C(C#N)c2ccc(OC)cc2)cc1`?
TDP1 cell noCPT: inconclusive; DT40 TDP1 CPT: inconclusive; 12-LOX inh: -12%

How did Cc1ccc(-c2nc3c(=O)n(C)c(=O)nc-3n(C)n2)cc1 do in these assays?
TDP1 cell noCPT: 0.5µM*; DT40 TDP1 CPT: 0.63µM*

How did S=C1CN=C(c2ccccc2Cl)c2cc(Cl)ccc2N1 do in these assays?
TDP1 cell noCPT: 8%; RORgamma inh: 7.9µM*; DT40 TDP1 CPT: -3%; Gal4-VP16 FLuc: 7.1µM*; ELG1 repair inh: -16%; 12-LOX inh: inconclusive

How did COc1cc2c(cc1OC1CCCC1)NC(=O)C21CCN(C(=O)Cc2ccccc2)CC1 do in these assays?
12-LOX inh: 0%[176 µM]

How did C/C=C/c1ccc(OCC(=O)N2CCN(CCOc3ccccc3)CC2)c(OC)c1 do in these assays?
12-LOX inh: 2%

Results for COc1ccc(CN2CCCC(C(=O)c3ccccc3SC)C2)cc1O (stereo unspecified) ?
TDP1 cell noCPT: inconclusive; RORgamma inh: -1%; DT40 TDP1 CPT: inconclusive; Gal4-VP16 FLuc: 8%; ELG1 repair inh: 0%; 12-LOX inh: -16%

Results for Cc1nn(-c2ncnc3nc[nH]c23)c2c1C(c1ccc(F)c(F)c1)SCC(=O)N2 (stereo unspecified) ?
12-LOX inh: 4%

How did Cn1nccc1CN1CCCC2(CC(c3cccnc3)=NO2)C1 (stereo unspecified) do in these assays?
12-LOX inh: 12%[6.33 µM]

How did CCC(CC)c1cc([C@H]2CN3CC[C@H]2C[C@@H]3CNC2CCN(C(C)=O)CC2)nc(-c2ccncc2)n1 do in these assays?
12-LOX inh: 97%

How did CN1Cc2ccccc2-n2ccnc2C12CCN(C(=O)Cc1cccc(F)c1)CC2 do in these assays?
12-LOX inh: 43%

How did C=C[C@H]1CN2CC[C@H]1C[C@@H]2CNS(=O)(=O)c1ccc2ccccc2c1 do in these assays?
12-LOX inh: 15%[176 µM]

Results for CSc1ncc(/C=C2/C(=O)NC(=O)N(c3ccc(C)cc3)C2=O)cn1 ?
TDP1 cell noCPT: -24%; RORgamma inh: inconclusive; DT40 TDP1 CPT: 21%; Gal4-VP16 FLuc: 4%; ELG1 repair inh: 3%; 12-LOX inh: inconclusive

How did CC(C)(C)n1nnnc1C(c1cccc2ccccc12)N1CCC2(CC1)C(=O)NCN2c1ccccc1 (stereo unspecified) do in these assays?
TDP1 cell noCPT: inconclusive; DT40 TDP1 CPT: inconclusive; 12-LOX inh: -33%

What do the screens show for `COc1ccccc1-c1cc([C@H]2CN3CC[C@H]2C[C@@H]3CNS(=O)(=O)c2cccs2)n(C)n1`?
12-LOX inh: 99%

Results for COC(=O)C1=C(c2cc3ccccc3s2)C[C@@H]2CC[C@H]1N2C(=O)NCC1CC1 ?
TDP1 cell noCPT: 16µM*; DT40 TDP1 CPT: inconclusive; 12-LOX inh: inconclusive

Results for Cc1ccccc1-c1ccc2n(c1=O)C[C@H]1C[C@@H]2CN(C(=O)c2ccc(F)cc2)C1 ?
12-LOX inh: -15%[176 µM]
